Source: PubChem BioAssay AID1159580 (chemical genetic matrix, 2015)
Where “and” joins values, the source holds several entries; their conditions need not be identical. Equal values may be shown once. Among all 5,500 compounds or so, about 2,000 (36%) were called active. Another 18% or so got no clear call; they are omitted. Cut-off read from the data, not from the text of the source: active = normalized growth mostly below about 0.91 (no sharp cut-off); inconclusive = no clear call, values can overlap the other calls; inactive = mostly above about 0.92. The list shows a part of the results.

Experiment: chemical genetic growth profiling, strain panel (AID 1159580);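 note: tested at 20 µM; growth read once vehicle control cultures reached saturation at 30 °C; 1 = growth at the plate median or of vehicle wells; lower values mean less growth of the strain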
Conditions: growth OD

Measured: normalized growth

Cn1c(=O)c2[nH]c(C3CCCC3)nc2n(C)c1=O
inactive: S. cerevisiae deletion strains, locus YJR075W, strain HOC1, active compounds read low 1.01 and 1.04 | S. cerevisiae deletion strains, locus YKL009W, strain mrt4, active compounds read low 1 | S. cerevisiae deletion strains, locus YKL068W, active compounds read low 1.02 | S. cerevisiae deletion strains, locus YKL085W, strain MDH1 (second series), active compounds read low 1.05 | S. cerevisiae deletion strains, locus YKL085W, strain MDH1, active compounds read low 1.05 | S. cerevisiae deletion strains, locus YKL160W, strain elf1, active compounds read low 0.983 | S. cerevisiae deletion strains, locus YKL190W, strain CNB1, active compounds read low 1.02 | S. cerevisiae deletion strains, locus YKR001C, strain vps1, active compounds read low 1 | S. cerevisiae deletion strains, locus YKR026C, strain gcn3, active compounds read low 1 | S. cerevisiae deletion strains, locus YKR091W, strain srl3, active compounds read low 0.991 | S. cerevisiae deletion strains, locus YLL001W, strain dnm1, active compounds read low 0.97 | S. cerevisiae deletion strains, locus YLL026W, active compounds read low 0.989 | S. cerevisiae deletion strains, locus YLL041C, strain sdh2, active compounds read low 0.988 | S. cerevisiae deletion strains, locus YLR027C, strain aat2, active compounds read low 0.995 | S. cerevisiae deletion strains, locus YLR039C, strain RIC1, active compounds read low 0.966 | S. cerevisiae deletion strains, locus YLR058C, strain SHM2, active compounds read low 1.01 | S. cerevisiae deletion strains, locus YLR102C, strain apc9, active compounds read low 0.999 | S. cerevisiae deletion strains, locus YLR113W, strain HOG1, active compounds read low 1 | S. cerevisiae deletion strains, locus YLR221C, strain rsa3, active compounds read low 0.988 | S. cerevisiae deletion strains, locus YLR258W, strain gsy2, active compounds read low 0.972 | S. cerevisiae deletion strains, locus YLR262C, strain YPT6 (second series), active compounds read low 0.997 | S. cerevisiae deletion strains, locus YLR262C, strain YPT6, active compounds read low 1.04 | S. cerevisiae deletion strains, locus YLR268W, strain sec22, active compounds read low 0.988 | S. cerevisiae deletion strains, locus YLR320W, strain mms22, active compounds read low 0.989 | S. cerevisiae deletion strains, locus YLR330W, strain CHS5, active compounds read low 1.01 | S. cerevisiae deletion strains, locus YLR342W, strain FKS1 (second series), active compounds read low 1 | S. cerevisiae deletion strains, locus YLR342W, strain FKS1, active compounds read low 0.986 | S. cerevisiae deletion strains, locus YLR357W, strain rsc2, active compounds read low 0.954 | S. cerevisiae deletion strains, locus YLR370C, strain arc18, active compounds read low 0.997 | S. cerevisiae deletion strains, locus YLR371W, strain rom2, active compounds read low 0.997 | S. cerevisiae deletion strains, locus YLR384C, strain iki3, active compounds read low 0.986 | S. cerevisiae deletion strains, locus YLR418C, strain cdc73, active compounds read low 0.989 | S. cerevisiae deletion strains, locus YML016C, strain PPZ1, active compounds read low 1.02 | S. cerevisiae deletion strains, locus YML032C, strain rad52, active compounds read low 0.99 | S. cerevisiae deletion strains, locus YML120C, strain ndi1, active compounds read low 0.992 | S. cerevisiae deletion strains, locus YML124C, strain tub3, active compounds read low 0.998 | S. cerevisiae deletion strains, locus YMR058W, strain fet3, active compounds read low 1 | S. cerevisiae deletion strains, locus YMR078C, strain ctf18, active compounds read low 0.996 | S. cerevisiae deletion strains, locus YMR125W, strain sto1, active compounds read low 0.979 | S. cerevisiae deletion strains, locus YMR129W, active compounds read low 0.999 | S. cerevisiae deletion strains, locus YMR205C, strain PFK2, active compounds read low 0.988 | S. cerevisiae deletion strains, locus YMR223W, strain ubp8, active compounds read low 0.989 | S. cerevisiae deletion strains, locus YMR231W, strain pep5, active compounds read low 0.988 | S. cerevisiae deletion strains, locus YMR263W, strain SAP30, active compounds read low 1.02 and 0.995 | S. cerevisiae deletion strains, locus YMR307W, strain GAS1, active compounds read low 1.05 and 1.01 | S. cerevisiae deletion strains, locus YNL067W, strain RPL9B, active compounds read low 1.02 | S. cerevisiae deletion strains, locus YNL071W, strain lat1, active compounds read low 0.997 | S. cerevisiae deletion strains, locus YNL128W, strain TEP1, active compounds read low 1.01 and 0.993 | S. cerevisiae deletion strains, locus YNL153C, strain GIM3, active compounds read low 1.01 and 0.975 | S. cerevisiae deletion strains, locus YNL175C, strain NOP13, active compounds read low 0.977 | S. cerevisiae deletion strains, locus YNL183C, strain NPR1, active compounds read low 0.942 | S. cerevisiae deletion strains, locus YNL197C, strain WHI3, active compounds read low 0.935 | S. cerevisiae deletion strains, locus YNL209W, strain ssb2, active compounds read low 0.996 | S. cerevisiae deletion strains, locus YNL224C, strain SQS1, active compounds read low 0.989 | S. cerevisiae deletion strains, locus YNL233W, strain BNI4, active compounds read low 1.01 | S. cerevisiae deletion strains, locus YNL248C, strain rpa49, active compounds read low 0.968 | S. cerevisiae deletion strains, locus YNL250W, strain rad50, active compounds read low 1 | S. cerevisiae deletion strains, locus YNL271C, strain bni1, active compounds read low 0.989 | S. cerevisiae deletion strains, locus YNL298W, strain CLA4, active compounds read low 0.998 | S. cerevisiae deletion strains, locus YNL307C, strain MCK1, active compounds read low 0.996 | S. cerevisiae deletion strains, locus YNL322C, strain KRE1 (second series), active compounds read low 0.985 | S. cerevisiae deletion strains, locus YNL322C, strain KRE1, active compounds read low 1.01 | S. cerevisiae deletion strains, locus YNR049C, strain mso1, active compounds read low 0.994 | S. cerevisiae deletion strains, locus YNR052C, strain pop2, active compounds read low 1 | S. cerevisiae deletion strains, locus YOL006C, strain TOP1, active compounds read low 1.05 | S. cerevisiae deletion strains, locus YOL012C, strain htz1 0.701 | S. cerevisiae deletion strains, locus YOL147C, strain pex11, active compounds read low 0.986 | S. cerevisiae deletion strains, locus YOR001W, strain rrp6, active compounds read low 0.989 | S. cerevisiae deletion strains, locus YOR061W, strain CKA2, active compounds read low 1.01 | S. cerevisiae deletion strains, locus YOR069W, strain VPS5, active compounds read low 1.01 | S. cerevisiae deletion strains, locus YOR070C, strain gyp1, active compounds read low 0.998 | S. cerevisiae deletion strains, locus YOR080W, strain dia2, active compounds read low 0.985 | S. cerevisiae deletion strains, locus YOR083W, strain WHI5 (second series), active compounds read low 0.977 | S. cerevisiae deletion strains, locus YOR083W, strain WHI5, active compounds read low 0.99 | S. cerevisiae deletion strains, locus YOR106W, strain vam3, active compounds read low 0.991 | S. cerevisiae deletion strains, locus YOR136W, strain idh2, active compounds read low 0.988 | S. cerevisiae deletion strains, locus YOR144C, strain elg1, active compounds read low 0.998 | S. cerevisiae deletion strains, locus YOR184W, strain ser1, active compounds read low 0.981 | S. cerevisiae deletion strains, locus YOR231W, strain MKK1, active compounds read low 0.981 | S. cerevisiae deletion strains, locus YOR265W, strain rbl2, active compounds read low 1 | S. cerevisiae deletion strains, locus YOR270C, strain vph1, active compounds read low 1.02 | S. cerevisiae deletion strains, locus YOR290C, strain snf2, active compounds read low 0.925 | S. cerevisiae deletion strains, locus YOR316C, strain cot1, active compounds read low 0.999 | S. cerevisiae deletion strains, locus YPL051W, strain arl3, active compounds read low 0.992 | S. cerevisiae deletion strains, locus YPL055C, strain LGE1, active compounds read low 1.02 | S. cerevisiae deletion strains, locus YPL078C, strain atp4, active compounds read low 0.997 | S. cerevisiae deletion strains, locus YPL106C, strain sse1, active compounds read low 0.985 | S. cerevisiae deletion strains, locus YPL240C, strain hsp82, active compounds read low 0.983 | S. cerevisiae deletion strains, locus YPL241C, strain CIN2, active compounds read low 1.04 and 1.01 | S. cerevisiae deletion strains, locus YPL256C, strain CLN2, active compounds read low 0.953 | S. cerevisiae deletion strains, locus YPR119W, strain clb2, active compounds read low 0.997 | S. cerevisiae deletion strains, locus YPR141C, strain kar3, active compounds read low 0.997 | S. cerevisiae deletion strains, locus YPR163C, strain tif3, active compounds read low 0.998 | S. cerevisiae deletion strains, locus YPR167C, strain met16, active compounds read low 0.997 | S. cerevisiae deletion strains, strain wtn01, active compounds read low 1.01 | S. cerevisiae strains, strain wild type, active compounds read low 1.01
